# Rab9 promoter act = activators of Rab9 promoter; Huh7 Rab9 promoter-luciferase reporter, luminescence, 24 h; Potency, µM (top dose mostly 9.22 µM), inactives show at the highest dose activation, negative = inhibition, most hits filed as activators; hit rate 2.8% among 320,000; further: % of control where 0% means no effect; nearly all actives have a fitted effect of over 60% in size
#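 Luminescence read-out: Huh7 cells stably expressing Rab9-luciferase, treated 24 h with compound at 37 °C, then lysed with luciferase reagent for 10 min at ambient before reading.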
# ELG1 repair inh = inhibitors of ELG1-dependent DNA repair in HEK293T cells. HEK293T ELG1-luciferase reporter, luminescence, 16 h; DNA damage induced by 5-fluorouridine. Potency, µM (series often up to 46.1 µM), for the others: at the highest dose activity change, negative = inhibition, hits mostly inhibitors. hit rate 2.3% among 330,000. AID 504467; further: on the % scale 0 is the no-effect control and ±100 the full control effect; nearly all actives have a fitted effect of over 55% in size
#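 Overnight (16 hr) co-exposure of 2,000 cells/well to 5-fluorouridine and compound at 37 °C preceded detection. Luciferase was quantified via ONE-Glo luminescence; loss of signal denotes inhibition.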
# SMN2 splice enh = SMN2 splice variant enhancement; hit rate 2.8% among 210,000; Potency, µM (titrated, usually from 46.1 µM), without a hit: at the highest dose activity change, positive = activation, hits mostly activators; AID 1458; HEK293 SMN2-luciferase splicing reporter, luminescence, 30-36 h; further: % of control where 0% means no effect; nearly all actives have a fitted effect of over 55% in size
#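 HEK293 cells carry an SMN2 minigene-luciferase reporter in which exon 7 inclusion puts luciferase in frame. Cells were seeded at 2000 cells/well, attached for 10-12 hours, then exposed to compounds for 30-36 hours at 37C before ONE-Glo luminescence.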
# NPC1 promoter act = NPC1 promoter activation; Huh7 NPC1 promoter luciferase reporter, 24 h; Potency, µM (titrated, usually from 9.22 µM), for the others: at the top dose activation, most hits filed as activators; AID 485313; hit rate 2.4% among 320,000; further: % of control where 0% means no effect; nearly all actives have a fitted effect of over 60% in size
#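 Huh7 cells stably carrying NPC1 promoter–luciferase, plated in Opti-MEM with 10% FBS for 2 h, were exposed to compound in DMSO for 24 h at 37 °C; luciferase reagent was added for 10 min and luminescence read.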
# FLuc counter = inhibits or activates purified firefly luciferase, miR-21 counter-screen. P08659. hit rate 6.9% among 360,000. Potency, µM (titrated, usually from 57.5 µM), for the others: at the highest dose activity change, negative = inhibition, usual class: inhibitors. purified FLuc, Km substrates, luminescence inhibition;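 further: plate controls were vehicle for no effect and reference inhibitor for full effect; nearly all actives have a fitted effect of over 55% in size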
# Target sequence (P08659 whole entry, looked up): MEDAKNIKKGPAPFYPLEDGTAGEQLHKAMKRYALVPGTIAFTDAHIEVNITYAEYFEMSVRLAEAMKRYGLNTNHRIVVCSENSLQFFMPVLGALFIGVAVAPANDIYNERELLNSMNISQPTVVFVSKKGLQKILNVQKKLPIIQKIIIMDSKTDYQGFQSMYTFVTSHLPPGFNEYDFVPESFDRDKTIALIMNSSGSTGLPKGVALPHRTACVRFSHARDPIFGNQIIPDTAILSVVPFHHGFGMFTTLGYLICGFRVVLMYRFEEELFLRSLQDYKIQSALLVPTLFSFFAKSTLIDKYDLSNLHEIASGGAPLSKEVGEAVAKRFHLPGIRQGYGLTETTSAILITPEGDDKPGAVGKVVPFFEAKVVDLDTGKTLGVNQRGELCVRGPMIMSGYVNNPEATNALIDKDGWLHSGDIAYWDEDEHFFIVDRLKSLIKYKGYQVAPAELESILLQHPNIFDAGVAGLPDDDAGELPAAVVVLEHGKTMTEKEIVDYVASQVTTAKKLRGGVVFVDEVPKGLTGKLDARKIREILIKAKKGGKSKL
#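 Purified P. pyralis luciferase (10nM final) with 10uM D-luciferin and 10uM ATP (Km levels) in 50mM Tris acetate pH 7.5, 10mM Mg acetate, 0.01% Tween-20, 0.05% BSA; qHTS 6-point titration, ~60 µM downward; luminescence read.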
# ELG1 genotox = induces genotoxicity in HEK293T cells with luciferase-tagged ELG1; Potency, µM (highest dose often 46 µM), without a hit: at the highest dose activity change, positive = activation, usual class: activators; HEK293T ELG1-luciferase reporter, luminescence, 16 h; hit rate 1.3% among 330,000; further: % of control where 0% means no effect; nearly all actives have a fitted effect of over 60% in size
#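 Luminescence read-out: rising ELG1-luciferase signal, reflecting elevated ELG1 protein under genetic stress, flags genotoxic compounds. Cells were treated for 16 hr at 37 °C before ONE-Glo detection.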
# Starred values were filed as active, the others as inactive; ? = inconclusive; . = no result given. Only some compounds are listed: those with a hit (about 9.3% of all), similar ones and a draw of the others. The call rests on the fitted dose curve; in most records, active means well fitted curve in the direction sought with a large enough effect; inconclusive means small, poorly fitted or top-dose-only effect, or another doubt; inactive means no such curve, though single readings can be large; an effect the other way counts as inactive or inconclusive. Potency means the concentration at half of the fitted maximal effect.
SMILES,Rab9 promoter act,ELG1 repair inh,SMN2 splice enh,NPC1 promoter act,FLuc counter,ELG1 genotox
O=C(NCCNC(=O)c1ccccc1)c1ccccc1,2.2%,17.5%,.,-2.1%,-0.2%,2.5%
CCCCNC(=O)CCC(=O)Nc1ccc2nc(N3CCOCC3)cc(C)c2c1,?,?,21.4%,?,15.1µM*,12.4%
O=C(Nc1ccc2c(c1)OCCO2)c1cc(F)c(F)cc1Cl,2.51µM*,?,.,2.24µM*,12µM*,?
O=C(Nc1cccc(O)c1)c1ccc(C(F)(F)F)cc1,?,?,.,?,12µM*,18.3%
S=c1[nH]nc(-c2cccs2)n1/N=C/c1cn(-c2ccccc2)nc1-c1cccs1,?,?,.,?,0.675µM*,?
COc1ccc(Cl)cc1C(=O)Nn1c(-c2cccs2)nc2ccccc2c1=O,-8.2%,6.51µM*,29.3%,-0.2%,-2.2%,0.5%
Cn1c(N)c(C(=O)CSc2ncn[nH]2)c(=O)n(C)c1=O,-0.8%,13.5%,.,0.2%,-0.9%,0.0%
Cc1cc(C)n(-c2nc(C(=O)O)cs2)n1,-1.9%,13.7%,9.1%,-3.3%,-15.0%,2.1%
CC(=O)c1cccc(NC(=O)c2cc3c(s2)-c2c(C)cccc2OC3)c1,.,.,-2.2%,.,-6.1%,.
COc1ccccc1NC(=O)N1CCN(c2ccnc3cc(Cl)ccc23)CC1,-2.6%,11.6µM*,.,-0.4%,-4.7%,-8.9%
Oc1[nH]c2ccccc2c1N=Nc1c(F)c(F)c(Cl)c(F)c1F,?,24.5%,.,24.4%,-3.1%,3.8%
Cc1ccc(NC(=O)Cc2nc(-c3c[nH]c(C(=O)N4CCCC4)c3)cs2)c(C)c1,-3.7%,16.4µM*,.,2.2%,-3.2%,-5.6%
Cc1ccccc1OCCCn1c(=O)sc2ccccc21,?,?,17.8µM*,?,9.53µM*,17.3%
COc1ccc(OCC(=O)OCC(=O)N2C(C)CCCC2C)cc1 (configuration not stated),-3.8%,22.6%,.,0.2%,0.1%,-1.2%
COC(=O)/C=C/COc1ccccc1[N+](=O)[O-],?,?,9.2%,23.6%,21.3µM*,15.4%
O=C(CSc1nnc2ccccn12)c1ccc2c(c1)OCCO2,1µM*,?,11.2µM*,1.12µM*,4.78µM*,2.91µM*
COCCNC(=O)c1ccc(NS(=O)(=O)c2ccc3[nH]c(=O)[nH]c3c2)cc1,6.9%,11.0%,.,-0.7%,1.9%,-0.1%
CCOC(=O)c1cccc(NC(=O)c2sc3nc[nH]c(=O)c3c2C)c1,.,.,.,.,15.1µM*,.
COc1ccc(/C=C2/C(=O)ON=C2c2ccccc2)cc1OC,-7.6%,?,6.5%,-6.1%,10.7µM*,15.4%
COc1cccc(C(C(=O)NC2CCCCC2)N(C(=O)CNC(=O)c2ccco2)c2cccnc2)c1 (configuration not stated),-1.5%,-5.1%,.,-5.1%,2.0%,0.5%
O=C(OCC(=O)N1CCCCCC1)c1ccccc1Br,1.78µM*,?,.,2.24µM*,5.36µM*,?
COC(=O)N/N=C\c1cccc(OC(=O)c2cccs2)c1,-4.3%,13.4%,6.3%,-1.5%,-15.2%,6.6%
Nc1c(-c2ccccc2)cnn1-c1cccc(C(F)(F)F)c1,3.16µM*,?,3.55µM*,?,16.9µM*,14.1%
COc1ccc(/C=N/NC(=O)c2cccc(NC(=O)c3ccccc3Cl)c2)cc1,-1.6%,?,.,-19.0%,5.36µM*,0.0%
O=C(COc1ccccc1Br)Nc1ccc2c(c1)OCCCO2,1.41µM*,?,.,1.26µM*,2.13µM*,?
CCOc1ccc(OCCOC(=O)C2CCN(S(=O)(=O)c3ccc(C)c(C)c3)CC2)cc1,2.1%,-2.4%,.,10.1%,4.2%,1.9%

# Assay outcomes (PubChem BioAssay)
